Assay outcomes from PubChem BioAssay.
HIV RNase H inh-1 = HIV-1 RT RNase H inhibitors, primary screen, biochemical, fluorescence; inhibition, % at 10 µM; Gag-Pol polyprotein (Human immunodeficiency virus type 1 group M subtype B (isolate …; actives 1.9% (n = 65,000); AID 565, 2006; RT-RNase H RNA/DNA duplex cleavage; in the data active = inhibition above about 50%
HIV RNase H inh-2 = HIV-1 RT RNase H inhibitors, retest, confirmation, biochemical | actives 39% (n = 1,000) | shares compounds with HIV RNase H inh-1 | Recombinant RT RNase H, fluorescent RNA/DNA duplex cleavage | inhibition, % at 10 µM; in the data active = inhibition above about 48%; inconclusive = no clear call, values can overlap the other calls
* marks the source's active call; other numbers are inactive results; u = inconclusive. Many of the other results were omitted from the sample, so hits are more common in it than they were.

SMILES | HIV RNase H inh-1 | others
O=c1c(O)c(-c2ccc(O)cc2O)oc2cc(O)cc(O)c12 | 75* | HIV RNase H inh-2=59*
COc1ccc(C(c2sc3nc(C)nn3c2O)N2CCc3ccccc3C2)cc1 (configuration not stated) | 79* | HIV RNase H inh-2=4
O=C(NC1=NCCS1)c1ccc(-c2ccc(Cl)cc2)o1 | -13
Cc1nc2sc(C(c3cccs3)N3CCN(c4ccccc4)CC3)c(O)n2n1 (configuration not stated) | 0
COc1ccccc1OCC(=O)NCc1ccco1 | -13
Nc1c(C(=O)NCc2ccco2)sc2nc(N3CCOCC3)c3c(c12)CCCC3 | 54* | HIV RNase H inh-2=3
Cc1ccc(NC(=O)CS(=O)CC(=O)Nc2ccc3c(c2)OCO3)cc1Cl (configuration not stated) | 19
COc1cccc(C2=NOC(C(=O)NCCN3CCOCC3)C2)c1 (configuration not stated) | -3
Cc1ccc(CSc2nc3c(c(=O)[nH]2)C(c2ccncc2)C2=C(CCCC2=O)N3)cc1 (configuration not stated) | 59* | HIV RNase H inh-2=40
O=C(CSc1nc2c([nH]c3ccccc32)c(=O)n1-c1ccccc1)N1CCOCC1 | 4
O=C(CNS(=O)(=O)c1ccccc1)NCc1ccccn1 | -4
CC(=O)c1sc(N2C(=O)c3oc4ccccc4c(=O)c3C2c2ccc(C)o2)nc1C (configuration not stated) | 71* | HIV RNase H inh-2=u
COCc1c(C)cc(C)c(/C=N/O)c1C | -7
Cc1ccc(CNC(=O)c2coc(=O)c3ccccc23)o1 | -18
COc1ccc(C2SCC(=O)Nc3c2c(=O)[nH]n3C2CCCCCC2)cc1 (configuration not stated) | -1
CCC(C)(C)NC(=O)CN(CC1CCCO1)C(=O)CCC(=O)Nc1nccs1 (configuration not stated) | 1
Cc1cc(NC(=O)c2cc3n(n2)C(C(F)(F)F)CC(c2ccco2)N3)n(-c2ccccc2)n1 (configuration not stated) | 62* | HIV RNase H inh-2=44
CCOCCCNC(=O)C(NC(=O)C1CCC(=O)N1)c1ccc(C)cc1 (configuration not stated) | -4
CCOC(=O)CSc1nc(N)c(C#N)c(-c2ccc(OCC)cc2)c1C#N | -14
Cc1cc(NC(=O)CSc2n[nH]c(CC(C)C)n2)no1 | -8
O=C(NCc1ccco1)c1ccc2c(c1)C(=O)N(Cc1ccccc1)C2=O | 1
Cc1nc(N2CCCCC2)c2sc(=S)n(C)c2n1 | -11
CCN(CC)S(=O)(=O)c1ccc2[nH]c(=O)[nH]c2c1 | -9
CCOc1ccc(OCC(=O)Nc2ccc(S(=O)(=O)Nc3cc(C)nc(C)n3)cc2)cc1 | 52*
COc1ccc(OCC(=O)NC2CC(C)(C)NC(C)(C)C2)cc1 | 20
SMILES | HIV RNase H inh-1 | others
c1ccc(-c2nn3c(-c4ccccc4)nnc3s2)cc1 | -27
COc1ccc(-c2nsc(SCC(=O)Nc3cc(C)on3)n2)cc1 | 84* | HIV RNase H inh-2=61*
OCCn1nc2c3ccccc3nc-2n(-c2ccccc2)c1=S | 89* | HIV RNase H inh-2=14
COCCN1C(=O)c2oc3ccccc3c(=O)c2C1c1ccc(O)c(OC)c1 (configuration not stated) | 3
CCn1cc(S(=O)(=O)CC(=O)N2CCc3ccccc32)c2ccccc21 | -13
COc1ccc(N2C(=O)C(Cl)=C(N3CCN(Cc4ccccc4)CC3)C2=O)cc1 | 90* | HIV RNase H inh-2=24
CCOC(=O)N1CCC(NC(=O)C2CCN(S(=O)(=O)N3CCC(C)CC3)CC2)CC1 | -1
c1ccc(-n2c(-c3ccco3)nnc2N2CCOCC2)cc1 | -7
COc1ccc(-c2nnc3ccc(SCC(=O)N4CCN(c5ccccc5)CC4)nn23)cc1OC | -27
Cc1ccc2c(c1)[nH]c1c(=O)n(CCN3CCCCC3)cnc12 | -17
COCc1cc(=O)[nH]c(Nc2nc3ccccc3o2)n1 | 0
O=C(NCc1ccco1)c1cccc(NC(=O)c2ccccc2)c1 | -10
O=C(CSc1nnc(CN2CCOCC2)n1-c1ccccc1)Nc1ccc(Cl)cc1 | -14
Cc1[nH]c2ccccc2c1C(=O)CSc1nc2cc(S(=O)(=O)N3CCCCC3)ccc2o1 | 36
CCNC(=O)NC(=O)COC(=O)c1ccccc1SCC(=O)NC(=O)NCC | 4
CCOC(=O)c1cc(NC(=O)c2c(C)noc2C)cc(C(=O)OCC)c1 | -8
COc1ccc(CCN2C(=O)C3C4C=CC(C4)C3C2=O)cc1OC (configuration not stated) | -8
CC1Cc2ccccc2N1C(=O)Cn1c(=O)oc2cc(S(=O)(=O)N3CCCCC3)ccc21 (configuration not stated) | -1
COc1ccc(N2CCN(CCNC(=O)c3c(C)cc(=O)oc3C)CC2)cc1 | 19
CSc1nc(NCc2ccco2)c2c3c(sc2n1)CN(C)CC3 | -5
CC1(C)NC(=O)NC2(C)NC(=O)NC(C)(C)C12 (configuration not stated) | -12
CCOC(=O)C1=C(C)NC(SCc2cc(=O)[nH][nH]2)=C(C#N)C1c1cccs1 (configuration not stated) | 1
Cc1csc(NC(=O)c2cccc(S(=O)(=O)N3CCCCC3)c2)n1 | -5
O=C(N(c1ccccc1)c1ccccc1)n1ccnc1 | -7
CCSc1ccccc1C(=O)Nc1cccnc1 | 21
SMILES | HIV RNase H inh-1 | others
CCCCNC(=O)c1ccc2nc(-c3ccco3)c(-c3ccco3)nc2c1 | 92* | HIV RNase H inh-2=2
O=C(CSc1ncn[nH]1)c1ccco1 | 39
Cc1ccc(F)c(NC=C2C(=O)OC(C)(C)OC2=O)c1 | -28
O=C(NCC(=O)N(Cc1cccs1)C(C(=O)NC1CCCC1)c1ccco1)c1cccs1 (configuration not stated) | 1
CCCn1c(=O)c(C(=O)Nc2nnc(C)s2)c(O)c2ccccc21 | -23
CC12CCC(C(=O)N3CCN(c4ccccc4)CC3)(CC1=O)C2(C)C (configuration not stated) | -1
CCOc1ccc(C(C)NC(=O)CCC(=O)O)cc1 (configuration not stated) | -12
Cc1nc(Nc2nc(=O)c3ccccc3n2C)nc2c(C)cccc12 | 0
CCOc1ccc(C2SCC(=O)Nc3c2c(=O)[nH]n3C2CCCCCC2)cc1 (configuration not stated) | 58* | HIV RNase H inh-2=4
O=C(c1cc2ccccc2o1)c1nc2c(n1O)CCCCC2 | 9
COc1ccc(S(=O)(=O)N2CCN(Cc3ccccc3)CC2)cc1 | -4
O=S(=O)(NCC(c1cccnc1)N1CCN(Cc2ccccc2)CC1)c1ccccc1 (configuration not stated) | 1
CCOC(=O)N1CCC(N2Cc3cccc(C(=O)NCc4ccc5c(c4)OCO5)c3C2=O)CC1 | -1
CN1CCC(OC(=O)COc2ccc(C(C)(C)C)cc2)CC1 | 1
COc1ccc(N(CC(=O)Nc2ccc(C)cn2)S(=O)(=O)c2c(C)noc2C)cc1 | -12
CC1(C)Cc2ccccc2C2CC(O)C(=O)N21 (configuration not stated) | 25
Cc1cc(C)n(-c2ccc(C(=O)OCC(=O)N(CC(C)C)C3CCS(=O)(=O)C3)cc2)n1 (configuration not stated) | -9
COC(=O)c1ccccc1NC(=O)c1sc(N)nc1C | -40
O=S(=O)(c1ccccc1)N1CCN(S(=O)(=O)c2ccccc2)C1 | -9
CCOC(=O)Cc1nnc(Nc2cccc(O)c2)c2ccccc12 | -6
O=C(NCCCN1CCN(c2ccccc2F)CC1)C1CCC(=O)N1C1CCCC1 (configuration not stated) | -13
Cc1sc2nc(C(C)Nc3ccccc3N3CCOCC3)[nH]c(=O)c2c1C (configuration not stated) | 65* | HIV RNase H inh-2=78*
COc1ccc2[nH]c(=O)c(CN(CCCN(C)C)C(=O)Nc3ccc(F)cc3)cc2c1 | -2
Cc1cc(O)ccc1Nc1nc(-c2sc(N)nc2C)cs1 | 73* | HIV RNase H inh-2=49
